NPC1 prom act: qHTS Assay for NPC1 Promoter Activators | Huh7 NPC1 promoter luciferase reporter, 24 h | Potency, µM (series often up to 9.22 µM), inactives show top-dose activation, actives largely listed as activators | 2.4% of 320,000 active | AID 485313, 2010; further: % of control where 0% means no effect; nearly all actives have a fitted effect of over 60% in size
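Huh7 cells stably carrying NPC1 promoter–luciferase, plated in Opti-MEM with 10% FBS for 2 h, were exposed to compound in DMSO for 24 h at 37 °C; luciferase reagent was added for 10 min and luminescence read.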
Rab9 promoter act: qHTS Assay for Rab9 Promoter Activators | AID 485297, 2010 | Huh7 Rab9 promoter-luciferase reporter, luminescence, 24 h | Potency, µM (doses to about 9.22 µM), for inactives: top-dose activation, negative = inhibition, usual class: activators | 2.8% of 320,000 active; further: % of control where 0% means no effect; nearly all actives have a fitted effect of over 60% in size
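Huh7 reporter line, Rab9 promoter upstream of luciferase. Compound exposure 24 h at 37 °C in reduced-serum medium with 10% FBS. Read-out: luminescence.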
FLuc counter: qHTS profiling assay for firefly luciferase inhibitor/activator using purifed enzyme and Km concentrations of substrates (counterscreen for miR-21 project). 6.9% of 360,000 active. AID 588342, 2011. Potency, µM (titrated, usually from 57.5 µM), for inactives: at the highest dose activity change, negative = inhibition, usual class: inhibitors. purified FLuc, Km substrates, luminescence inhibition;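 further: plate controls were vehicle for no effect and reference inhibitor for full effect; nearly all actives have a fitted effect of over 55% in size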
Target sequence (P08659 whole entry, looked up): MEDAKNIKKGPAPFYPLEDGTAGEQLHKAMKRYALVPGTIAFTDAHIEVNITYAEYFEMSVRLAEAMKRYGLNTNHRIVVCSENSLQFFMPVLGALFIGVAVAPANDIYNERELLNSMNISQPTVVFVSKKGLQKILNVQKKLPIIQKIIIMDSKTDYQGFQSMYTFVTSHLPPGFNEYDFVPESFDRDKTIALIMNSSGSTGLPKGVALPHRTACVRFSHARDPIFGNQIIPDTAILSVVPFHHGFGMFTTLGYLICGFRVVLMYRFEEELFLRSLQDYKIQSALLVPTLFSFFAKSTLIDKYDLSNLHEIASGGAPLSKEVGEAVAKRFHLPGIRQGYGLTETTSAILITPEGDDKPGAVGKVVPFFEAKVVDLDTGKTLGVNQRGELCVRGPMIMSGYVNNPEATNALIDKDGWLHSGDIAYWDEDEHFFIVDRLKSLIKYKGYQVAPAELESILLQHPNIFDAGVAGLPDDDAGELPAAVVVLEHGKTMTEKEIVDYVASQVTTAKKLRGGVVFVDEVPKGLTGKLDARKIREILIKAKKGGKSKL
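Biochemical qHTS of compounds, final roughly 60 µM downward over six points, against 10 nM purified firefly luciferase using Km concentrations of substrates (10 uM D-luciferin, 10 uM ATP) in Tris acetate pH 7.5 buffer; luminescence output.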
SMN2 splice enh: qHTS Assay for Enhancers of SMN2 Splice Variant Expression | HEK293 SMN2-luciferase splicing reporter, luminescence, 30-36 h | Potency, µM (titrated, usually from 46.1 µM), inactives show top-dose activity change, positive = activation, usual class: activators | 2.8% of 210,000 active | AID 1458, 2008; further: % of control where 0% means no effect; nearly all actives have a fitted effect of over 55% in size
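HEK293 cells carry an SMN2 […]–luciferase reporter in which exon 7 inclusion puts luciferase in frame. Cells were plated 10-12 h before compound addition, then incubated 30-36 h at 37C. ONE-Glo luminescence was read; sodium butyrate at 4.5 mM final served as control.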
ELG1 DNA repair: qHTS screen for small molecules that inhibit ELG1-dependent DNA repair in human embryonic kidney (HEK293T) cells expressing luciferase-tagged ELG1. HEK293T ELG1-luciferase reporter, luminescence, 16 h; DNA damage induced by 5-fluorouridine. Potency, µM (top dose mostly 46.1 µM), inactives show at the top dose activity change, negative = inhibition, hits mostly inhibitors. 2.3% of 330,000 active. AID 504467, 2011; further: on the % scale 0 is the no-effect control and ±100 the full control effect; nearly all actives have a fitted effect of over 55% in size
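HEK293T cells expressing luciferase-tagged ELG1 (2,000/well) received 5-Fluorouridine plus compound or DMSO for 16 hr at 37 °C. Luciferase was read by ONE-Glo luminescence after 30 min at room temperature.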
ELG1 genotox: qHTS screen for small molecules that induce genotoxicity in human embryonic kidney (HEK293T) cells expressing luciferase-tagged ELG1; HEK293T ELG1-luciferase reporter, luminescence, 16 h; Potency, µM (series often up to 46 µM), for inactives: top-dose activity change, positive = activation, usual class: activators; 1.3% of 330,000 active; AID 504466, 2011; further: % of control where 0% means no effect; nearly all actives have a fitted effect of over 60% in size
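Step 1: seed 2,000 HEK293T ELG1-luciferase cells per well. Step 2: add compound or DMSO, incubate 16 hr at 37 °C. Step 3: ONE-Glo, 30 min at room temperature, read luminescence.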
* marks the source's active call; other numbers are inactive results; [ ] = remark or other dose. Shown are actives, neighbours in structure and some others; about 9.4% of the full set was active somewhere. The call rests on the fitted dose curve; in most records, active means well fitted curve in the direction sought with a large enough effect; inconclusive means small, poorly fitted or top-dose-only effect, or another doubt; inactive means no such curve, though single readings can be large; an effect the other way counts as inactive or inconclusive. Potency means the concentration at half of the fitted maximal effect.

Results for COc1cccc(N=Nc2ccc3ccccc3c2O)c1 ?
NPC1 prom act: inconclusive; Rab9 promoter act: 4µM*; FLuc counter: 0.34µM*; ELG1 DNA repair: inconclusive; ELG1 genotox: inconclusive

Results for COCC(C)N1C(=O)Cc2c1nc(N)c1c(N)nc(N3CCN(c4ccccc4F)CC3)c(C#N)c21 (configuration not stated) ?
NPC1 prom act: -1%; Rab9 promoter act: -2%; FLuc counter: -2%; ELG1 DNA repair: 21µM*; ELG1 genotox: -12%

What do the screens show for `CCOC(=O)C1=C(O)/C(=C/c2ccc(CNC(=O)C(=O)Nc3ccc(C)cc3)o2)N=C1C`?
NPC1 prom act: 8%; Rab9 promoter act: 11%; FLuc counter: 7.6µM*; SMN2 splice enh: -12%; ELG1 DNA repair: inconclusive; ELG1 genotox: inconclusive

What do the screens show for `COc1ccc(Nc2nc(NN)nc(Nc3ccc(OC)cc3)n2)cc1`?
NPC1 prom act: 6%; Rab9 promoter act: -5%; FLuc counter: 11µM*; ELG1 DNA repair: inconclusive; ELG1 genotox: -9%

Results for Cn1nc(C(C)(C)C)cc1C(=O)NNC(=O)c1cccc(Cl)c1 ?
NPC1 prom act: -5%; Rab9 promoter act: -10%; FLuc counter: -1%; ELG1 DNA repair: 7.3µM*; ELG1 genotox: -12%

How did COc1ccc2nc3c(cc2c1)c(NC(=O)c1cccs1)nn3CC(C)C do in these assays?
NPC1 prom act: -3%; Rab9 promoter act: 19%; FLuc counter: 7.6µM*; SMN2 splice enh: 13%; ELG1 DNA repair: inconclusive; ELG1 genotox: -1%

How did COC(=O)C1=C(c2ccccc2)c2ccccc2S(=O)(=O)N1CC(=O)Nc1cccc(C(C)=O)c1 do in these assays?
FLuc counter: -17%; SMN2 splice enh: -1%

How did C[C@H](C(=O)c1ccccc1)C(c1ccccc1)N1CCOCC1 (some centres not stated) do in these assays?
SMN2 splice enh: -8%[9.22 µM]

What do the screens show for `O=c1cc(CSc2nc3ccccc3[nH]2)c2ccccc2[nH]1`?
NPC1 prom act: 0%; Rab9 promoter act: 26%; FLuc counter: -21%; SMN2 splice enh: -15%; ELG1 DNA repair: inconclusive; ELG1 genotox: 13%

How did O=C(c1ccccc1-c1nc2ccccc2[nH]1)N1CCOCC1 do in these assays?
NPC1 prom act: 1%; Rab9 promoter act: 0%; FLuc counter: 3%[2.3 µM]; SMN2 splice enh: 21%; ELG1 DNA repair: -7%; ELG1 genotox: 0%

What do the screens show for `CC(C)Oc1ccc(CNC(=O)CCn2c(=O)c3cccn3c3ccc(F)cc32)cc1`?
FLuc counter: 1%

What do the screens show for `O=C(NCCc1ccccc1)c1cc2ncc(Br)cn2n1`?
NPC1 prom act: 24%; Rab9 promoter act: inconclusive; FLuc counter: inconclusive; SMN2 splice enh: inconclusive; ELG1 DNA repair: inconclusive; ELG1 genotox: 16µM*

How did COc1ccc(-c2ccc(SCC(=O)Nc3cccc(C(C)=O)c3)nn2)cc1OC do in these assays?
NPC1 prom act: 23%; Rab9 promoter act: 30%; FLuc counter: 6µM*; ELG1 DNA repair: inconclusive; ELG1 genotox: -15%

Results for COc1ccccc1C(=O)Nc1ccc(-c2cc(C(F)(F)F)nn2-c2ccccc2)cc1 ?
FLuc counter: -8%; SMN2 splice enh: -36%

How did CSc1nc(C)cc(Nc2c(C)cc(C)cc2C)n1 do in these assays?
FLuc counter: 0%

Screening data as filed in PubChem.
